According to publication PMC7862700, “An all-to-all approach to the identification of sequence-specific readers for epigenetic DNA modifications on cytosine”:

Tests used:
Assay in all cases: DAPPL (digital affinity profiling via proximity ligation, sequencing); 10 mM Tris-HCl pH 7.5, 50 mM NaCl, 1 mM DTT, 4% glycerol, room temperature, 30 min; GST-TFs on glutathione beads, 16-mer random dsDNA library, 0.1% formaldehyde crosslink after washing; high values mean tight binding
FLI1 = target: T1, FLI1 (Homo sapiens, UniProt Q01543 1-452); conditions: protein: recombinant; tags: N-terminal GST; dsDNA, one strand shown
T1 sequence: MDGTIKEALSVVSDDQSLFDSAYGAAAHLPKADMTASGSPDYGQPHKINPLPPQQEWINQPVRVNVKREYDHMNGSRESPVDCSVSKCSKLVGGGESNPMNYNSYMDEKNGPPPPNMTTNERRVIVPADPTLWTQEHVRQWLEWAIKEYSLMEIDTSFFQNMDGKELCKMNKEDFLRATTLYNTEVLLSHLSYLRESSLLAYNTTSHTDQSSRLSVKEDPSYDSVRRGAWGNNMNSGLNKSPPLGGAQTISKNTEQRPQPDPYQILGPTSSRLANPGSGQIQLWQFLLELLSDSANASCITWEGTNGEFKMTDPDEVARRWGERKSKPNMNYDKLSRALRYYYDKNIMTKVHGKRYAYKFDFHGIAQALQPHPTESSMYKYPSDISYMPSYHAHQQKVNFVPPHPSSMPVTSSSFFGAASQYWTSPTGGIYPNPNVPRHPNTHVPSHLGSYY
Procedure, shortened: (§1)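 A tag-only sample was pooled with DNA-barcoded human transcription factors that had been expressed in yeast as GST fusions and captured on glutathione beads. The pools were incubated for 30 min at room temperature with 200 nmole of a random double-stranded 16-mer DNA library in Tris/NaCl/DTT/glycerol buffer, then washed, crosslinked with 0.1% formaldehyde, proximity-ligated (BsaI/T4 ligase, 1 h, 37 °C), PCR-amplified and sequenced on an Illumina NextSeq500. Binding signal is each hexamer's read frequency for a factor divided by its frequency for the tag-only sample.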

ELK1 = target: T2, ELK1 (Homo sapiens, UniProt P19419 1-428); conditions: protein: recombinant; tags: N-terminal GST; dsDNA, one strand shown
T2 sequence: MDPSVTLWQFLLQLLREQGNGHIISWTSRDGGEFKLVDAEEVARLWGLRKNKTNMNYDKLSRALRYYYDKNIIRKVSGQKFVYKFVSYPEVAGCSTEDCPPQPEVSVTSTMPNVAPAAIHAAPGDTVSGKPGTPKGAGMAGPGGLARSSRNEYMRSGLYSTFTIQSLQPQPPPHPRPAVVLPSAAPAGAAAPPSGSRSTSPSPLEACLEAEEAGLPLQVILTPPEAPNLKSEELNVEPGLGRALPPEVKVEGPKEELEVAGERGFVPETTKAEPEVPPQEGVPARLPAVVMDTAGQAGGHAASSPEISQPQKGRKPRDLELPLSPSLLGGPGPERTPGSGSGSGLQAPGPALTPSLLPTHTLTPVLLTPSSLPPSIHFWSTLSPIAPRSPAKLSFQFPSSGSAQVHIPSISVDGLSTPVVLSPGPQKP
Procedure, shortened: as §1

GABPA = target: T3, GABPA (Homo sapiens, UniProt Q06546 1-454); conditions: protein: recombinant; tags: N-terminal GST; dsDNA, one strand shown
T3 sequence: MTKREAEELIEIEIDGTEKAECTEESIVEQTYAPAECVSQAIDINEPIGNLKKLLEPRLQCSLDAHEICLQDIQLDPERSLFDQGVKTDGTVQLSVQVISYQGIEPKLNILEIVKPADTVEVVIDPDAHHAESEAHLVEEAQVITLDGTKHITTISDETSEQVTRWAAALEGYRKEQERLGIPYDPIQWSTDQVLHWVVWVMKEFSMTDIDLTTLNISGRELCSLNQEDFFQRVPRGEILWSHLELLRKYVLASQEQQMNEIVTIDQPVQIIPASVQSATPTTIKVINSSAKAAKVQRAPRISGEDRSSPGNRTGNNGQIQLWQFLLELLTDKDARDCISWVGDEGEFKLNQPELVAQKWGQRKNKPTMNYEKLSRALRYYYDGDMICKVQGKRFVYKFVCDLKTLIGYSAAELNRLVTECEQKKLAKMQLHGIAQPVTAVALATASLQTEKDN
Procedure, shortened: as §1

ERG = target: T4, ERG (Homo sapiens, UniProt P11308 1-479); conditions: protein: recombinant; tags: N-terminal GST; dsDNA, one strand shown
T4 sequence: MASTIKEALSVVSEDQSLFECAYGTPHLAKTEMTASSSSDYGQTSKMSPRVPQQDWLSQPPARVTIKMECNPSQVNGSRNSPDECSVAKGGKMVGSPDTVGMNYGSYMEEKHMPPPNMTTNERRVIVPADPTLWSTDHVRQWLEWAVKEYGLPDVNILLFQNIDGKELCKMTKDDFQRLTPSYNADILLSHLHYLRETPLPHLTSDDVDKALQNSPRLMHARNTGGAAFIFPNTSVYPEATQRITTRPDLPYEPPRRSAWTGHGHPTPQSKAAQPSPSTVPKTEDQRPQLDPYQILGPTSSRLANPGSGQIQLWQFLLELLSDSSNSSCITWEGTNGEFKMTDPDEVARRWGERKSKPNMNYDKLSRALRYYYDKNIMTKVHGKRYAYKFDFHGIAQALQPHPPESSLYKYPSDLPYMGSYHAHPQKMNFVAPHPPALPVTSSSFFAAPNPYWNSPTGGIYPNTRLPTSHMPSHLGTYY
Procedure, shortened: as §1

ELF1 = ELF1 (Homo sapiens, UniProt P32519 1-619); conditions: protein: recombinant; tags: N-terminal GST; dsDNA, one strand shown
ELF1, sequence (P32519 whole entry): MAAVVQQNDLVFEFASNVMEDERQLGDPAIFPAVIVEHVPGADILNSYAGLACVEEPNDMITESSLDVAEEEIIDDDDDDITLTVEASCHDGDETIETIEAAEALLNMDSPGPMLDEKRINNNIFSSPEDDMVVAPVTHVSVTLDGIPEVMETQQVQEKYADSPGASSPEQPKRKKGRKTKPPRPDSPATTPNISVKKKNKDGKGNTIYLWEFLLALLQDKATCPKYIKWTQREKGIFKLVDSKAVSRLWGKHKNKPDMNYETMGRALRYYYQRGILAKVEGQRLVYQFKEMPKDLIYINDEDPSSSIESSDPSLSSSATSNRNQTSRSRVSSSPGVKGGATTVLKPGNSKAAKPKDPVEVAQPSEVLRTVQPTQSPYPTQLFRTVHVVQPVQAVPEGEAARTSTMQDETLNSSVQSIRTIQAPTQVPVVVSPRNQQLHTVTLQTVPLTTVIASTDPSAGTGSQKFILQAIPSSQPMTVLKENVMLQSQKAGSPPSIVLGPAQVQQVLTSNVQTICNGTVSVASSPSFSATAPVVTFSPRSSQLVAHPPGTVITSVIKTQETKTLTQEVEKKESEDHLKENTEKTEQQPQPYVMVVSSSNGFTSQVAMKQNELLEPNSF
Procedure, shortened: as §1

EHF = target: T5, EHF (Homo sapiens, UniProt Q9NZC4 1-300); conditions: protein: recombinant; tags: N-terminal GST; dsDNA, one strand shown
T5 sequence: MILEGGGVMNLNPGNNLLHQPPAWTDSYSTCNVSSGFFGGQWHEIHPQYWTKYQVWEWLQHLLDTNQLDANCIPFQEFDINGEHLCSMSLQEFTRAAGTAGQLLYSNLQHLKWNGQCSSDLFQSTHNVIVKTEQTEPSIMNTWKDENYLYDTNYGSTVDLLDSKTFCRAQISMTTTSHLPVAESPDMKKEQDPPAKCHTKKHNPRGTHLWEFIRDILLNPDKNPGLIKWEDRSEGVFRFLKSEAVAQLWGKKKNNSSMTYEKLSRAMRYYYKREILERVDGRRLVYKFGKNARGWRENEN
Procedure, shortened: as §1

SPI1 = SPI1 (Homo sapiens, UniProt P17947 1-270); conditions: protein: recombinant; tags: N-terminal GST; dsDNA, one strand shown
Procedure, shortened: as §1

SPIB = SPIB (Homo sapiens, UniProt Q01892 1-262); conditions: protein: recombinant; tags: N-terminal GST; dsDNA, one strand shown
SPIB, sequence (Q01892 whole entry): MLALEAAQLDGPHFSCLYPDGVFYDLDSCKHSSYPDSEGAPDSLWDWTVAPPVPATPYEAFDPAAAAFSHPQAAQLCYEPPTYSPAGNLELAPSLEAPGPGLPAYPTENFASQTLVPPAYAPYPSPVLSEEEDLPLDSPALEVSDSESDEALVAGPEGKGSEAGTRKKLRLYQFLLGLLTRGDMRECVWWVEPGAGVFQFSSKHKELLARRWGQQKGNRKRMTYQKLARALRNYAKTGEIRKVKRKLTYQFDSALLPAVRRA
Procedure, shortened: as §1

ELK3 = target: T6, ELK3 (Homo sapiens, UniProt P41970 1-407); conditions: protein: recombinant; tags: N-terminal GST; dsDNA, one strand shown
T6 sequence: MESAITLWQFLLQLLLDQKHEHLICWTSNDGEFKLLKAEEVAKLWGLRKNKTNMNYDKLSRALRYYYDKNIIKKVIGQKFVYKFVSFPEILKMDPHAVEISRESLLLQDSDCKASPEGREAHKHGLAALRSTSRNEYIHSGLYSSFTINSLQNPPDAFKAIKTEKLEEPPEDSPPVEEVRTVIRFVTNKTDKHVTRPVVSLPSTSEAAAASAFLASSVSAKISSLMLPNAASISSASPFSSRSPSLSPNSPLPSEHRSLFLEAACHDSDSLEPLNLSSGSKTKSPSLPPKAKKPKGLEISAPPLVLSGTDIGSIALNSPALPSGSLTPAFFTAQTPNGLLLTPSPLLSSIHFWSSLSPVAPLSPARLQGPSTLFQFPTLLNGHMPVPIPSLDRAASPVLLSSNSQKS
Procedure, shortened: as §1

FEV = target: T7, FEV (Homo sapiens, UniProt Q99581 1-238); conditions: protein: recombinant; tags: N-terminal GST; dsDNA, one strand shown
T7 sequence: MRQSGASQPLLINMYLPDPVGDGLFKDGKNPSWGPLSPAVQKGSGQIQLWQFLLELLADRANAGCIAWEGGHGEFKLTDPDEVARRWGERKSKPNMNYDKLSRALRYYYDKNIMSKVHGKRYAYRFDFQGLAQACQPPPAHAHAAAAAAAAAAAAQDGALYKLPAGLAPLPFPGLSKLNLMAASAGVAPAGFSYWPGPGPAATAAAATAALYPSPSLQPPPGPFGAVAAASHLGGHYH
Procedure, shortened: as §1

ETV5 = ETV5 (Homo sapiens, UniProt P41161 1-510); conditions: protein: recombinant; tags: N-terminal GST; dsDNA, one strand shown
ETV5, sequence (P41161 whole entry): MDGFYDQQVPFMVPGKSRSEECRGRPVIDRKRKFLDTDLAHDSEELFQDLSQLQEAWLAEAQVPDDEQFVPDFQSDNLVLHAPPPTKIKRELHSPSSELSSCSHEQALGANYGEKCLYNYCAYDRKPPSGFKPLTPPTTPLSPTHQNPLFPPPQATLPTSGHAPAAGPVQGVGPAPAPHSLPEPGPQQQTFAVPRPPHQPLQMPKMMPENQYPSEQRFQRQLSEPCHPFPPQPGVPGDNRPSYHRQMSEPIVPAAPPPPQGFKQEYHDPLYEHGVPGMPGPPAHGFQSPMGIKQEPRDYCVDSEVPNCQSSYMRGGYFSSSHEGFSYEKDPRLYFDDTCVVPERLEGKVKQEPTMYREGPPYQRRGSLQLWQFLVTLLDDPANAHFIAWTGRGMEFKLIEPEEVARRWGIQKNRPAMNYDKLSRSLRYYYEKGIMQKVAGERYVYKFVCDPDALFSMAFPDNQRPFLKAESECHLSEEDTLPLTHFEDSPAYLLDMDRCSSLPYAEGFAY
Procedure, shortened: as §1

HSF1 = HSF1 (Homo sapiens, UniProt Q00613 1-529); conditions: protein: recombinant; tags: N-terminal GST; chain copies: 3; dsDNA, one strand shown
HSF1, sequence (Q00613 whole entry): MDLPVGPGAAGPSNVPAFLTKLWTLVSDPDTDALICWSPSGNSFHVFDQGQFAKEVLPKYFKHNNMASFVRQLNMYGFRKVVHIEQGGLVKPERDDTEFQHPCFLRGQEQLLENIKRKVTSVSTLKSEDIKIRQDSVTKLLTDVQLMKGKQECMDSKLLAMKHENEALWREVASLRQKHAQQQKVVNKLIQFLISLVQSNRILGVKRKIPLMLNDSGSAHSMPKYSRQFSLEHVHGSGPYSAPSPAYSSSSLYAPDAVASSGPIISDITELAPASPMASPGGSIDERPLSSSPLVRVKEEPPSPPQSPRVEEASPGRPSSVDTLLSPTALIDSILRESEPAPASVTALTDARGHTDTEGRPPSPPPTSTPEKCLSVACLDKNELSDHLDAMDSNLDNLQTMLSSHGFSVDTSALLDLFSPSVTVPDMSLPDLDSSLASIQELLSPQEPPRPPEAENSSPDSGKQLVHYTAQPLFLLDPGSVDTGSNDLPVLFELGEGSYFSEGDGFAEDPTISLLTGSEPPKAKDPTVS
Procedure, shortened: as §1

SPIC = target: T8, SPIC (Homo sapiens, UniProt Q8N5J4 1-248); conditions: protein: recombinant; tags: N-terminal GST; dsDNA, one strand shown
T8 sequence: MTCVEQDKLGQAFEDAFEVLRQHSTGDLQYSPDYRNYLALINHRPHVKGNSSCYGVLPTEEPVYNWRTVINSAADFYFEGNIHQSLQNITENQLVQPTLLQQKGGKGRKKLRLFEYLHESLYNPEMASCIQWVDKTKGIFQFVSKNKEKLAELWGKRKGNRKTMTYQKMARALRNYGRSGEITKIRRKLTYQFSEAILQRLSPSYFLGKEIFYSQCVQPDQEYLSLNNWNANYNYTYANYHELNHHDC
Procedure, shortened: as §1

ELF4 = ELF4 (Homo sapiens, UniProt Q99607 1-663); conditions: protein: recombinant; tags: N-terminal GST; dsDNA, one strand shown
ELF4, sequence (Q99607 whole entry): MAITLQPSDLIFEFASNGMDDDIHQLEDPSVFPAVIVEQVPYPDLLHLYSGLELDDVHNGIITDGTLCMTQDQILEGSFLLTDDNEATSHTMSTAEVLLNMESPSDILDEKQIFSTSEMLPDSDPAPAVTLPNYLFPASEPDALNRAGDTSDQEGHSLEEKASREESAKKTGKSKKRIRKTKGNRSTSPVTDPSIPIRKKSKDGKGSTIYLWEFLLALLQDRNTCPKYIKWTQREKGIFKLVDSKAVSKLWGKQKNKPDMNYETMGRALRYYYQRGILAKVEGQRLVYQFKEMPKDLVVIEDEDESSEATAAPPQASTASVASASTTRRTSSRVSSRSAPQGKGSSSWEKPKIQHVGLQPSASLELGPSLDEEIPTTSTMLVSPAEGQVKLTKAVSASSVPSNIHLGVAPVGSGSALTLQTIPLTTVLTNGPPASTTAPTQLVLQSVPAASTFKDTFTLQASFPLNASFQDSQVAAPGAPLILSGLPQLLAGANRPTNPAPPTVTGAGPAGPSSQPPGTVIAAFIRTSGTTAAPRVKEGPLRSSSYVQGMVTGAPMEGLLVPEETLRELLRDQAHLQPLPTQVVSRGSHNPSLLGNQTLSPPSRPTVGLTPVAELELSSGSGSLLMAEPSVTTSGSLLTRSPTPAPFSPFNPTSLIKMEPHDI
Procedure, shortened: as §1

ELK4 = target: T9, ELK4 (Homo sapiens, UniProt P28324-2 1-405); conditions: protein: recombinant; tags: N-terminal GST; dsDNA, one strand shown
T9 sequence: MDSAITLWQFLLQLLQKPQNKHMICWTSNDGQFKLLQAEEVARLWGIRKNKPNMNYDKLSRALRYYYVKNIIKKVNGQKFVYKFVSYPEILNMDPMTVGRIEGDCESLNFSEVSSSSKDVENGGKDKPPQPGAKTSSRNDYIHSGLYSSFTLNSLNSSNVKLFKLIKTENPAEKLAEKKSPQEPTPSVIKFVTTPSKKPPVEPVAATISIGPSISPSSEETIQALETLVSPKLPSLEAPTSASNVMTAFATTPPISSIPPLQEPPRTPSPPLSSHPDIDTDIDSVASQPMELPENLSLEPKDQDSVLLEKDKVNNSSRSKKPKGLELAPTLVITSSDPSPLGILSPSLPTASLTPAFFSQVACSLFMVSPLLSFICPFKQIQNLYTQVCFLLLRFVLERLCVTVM
Procedure, shortened: as §1

ETV2 = target: T10, ETV2 (Homo sapiens, UniProt O00321 1-342); conditions: protein: recombinant; tags: N-terminal GST; dsDNA, one strand shown
T10 sequence: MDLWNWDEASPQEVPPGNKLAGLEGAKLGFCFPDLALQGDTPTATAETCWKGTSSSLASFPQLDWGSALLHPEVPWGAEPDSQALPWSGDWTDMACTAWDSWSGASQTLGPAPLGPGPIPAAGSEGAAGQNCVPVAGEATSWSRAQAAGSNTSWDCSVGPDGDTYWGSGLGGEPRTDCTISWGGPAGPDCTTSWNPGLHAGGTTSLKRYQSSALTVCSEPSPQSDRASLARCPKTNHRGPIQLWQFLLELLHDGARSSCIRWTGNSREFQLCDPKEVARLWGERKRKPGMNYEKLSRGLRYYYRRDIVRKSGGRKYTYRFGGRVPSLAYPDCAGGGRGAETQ
Procedure, shortened: as §1

ELF3 = target: T11, ELF3 (Homo sapiens, UniProt P78545 1-371); conditions: protein: recombinant; tags: N-terminal GST; dsDNA, one strand shown
T11 sequence: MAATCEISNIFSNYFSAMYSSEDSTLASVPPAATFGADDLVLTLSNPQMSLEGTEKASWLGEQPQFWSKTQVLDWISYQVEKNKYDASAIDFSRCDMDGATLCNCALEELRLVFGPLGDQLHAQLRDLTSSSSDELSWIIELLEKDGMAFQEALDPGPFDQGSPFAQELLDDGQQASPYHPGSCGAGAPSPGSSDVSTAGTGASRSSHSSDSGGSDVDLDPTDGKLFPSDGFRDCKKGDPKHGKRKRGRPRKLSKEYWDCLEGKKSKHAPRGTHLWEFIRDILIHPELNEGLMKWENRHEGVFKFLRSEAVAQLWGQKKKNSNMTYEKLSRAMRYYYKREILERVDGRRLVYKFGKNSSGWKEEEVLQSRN
Procedure, shortened: as §1

CRX = CRX (Homo sapiens, UniProt O43186 1-299); conditions: protein: recombinant; tags: N-terminal GST; dsDNA, one strand shown
CRX, sequence (O43186 whole entry): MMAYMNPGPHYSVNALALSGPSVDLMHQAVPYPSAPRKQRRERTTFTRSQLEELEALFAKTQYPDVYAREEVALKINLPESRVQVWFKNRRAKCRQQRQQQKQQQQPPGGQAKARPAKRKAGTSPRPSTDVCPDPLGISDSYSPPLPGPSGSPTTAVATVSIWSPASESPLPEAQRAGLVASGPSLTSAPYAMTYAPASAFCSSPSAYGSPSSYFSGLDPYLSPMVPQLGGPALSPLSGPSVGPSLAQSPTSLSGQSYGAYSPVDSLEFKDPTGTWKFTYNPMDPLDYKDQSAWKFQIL
Procedure, shortened: as §1

ETV1 = ETV1 (Homo sapiens, UniProt P50549 1-477); conditions: protein: recombinant; tags: N-terminal GST; dsDNA, one strand shown
ETV1, sequence (P50549 whole entry): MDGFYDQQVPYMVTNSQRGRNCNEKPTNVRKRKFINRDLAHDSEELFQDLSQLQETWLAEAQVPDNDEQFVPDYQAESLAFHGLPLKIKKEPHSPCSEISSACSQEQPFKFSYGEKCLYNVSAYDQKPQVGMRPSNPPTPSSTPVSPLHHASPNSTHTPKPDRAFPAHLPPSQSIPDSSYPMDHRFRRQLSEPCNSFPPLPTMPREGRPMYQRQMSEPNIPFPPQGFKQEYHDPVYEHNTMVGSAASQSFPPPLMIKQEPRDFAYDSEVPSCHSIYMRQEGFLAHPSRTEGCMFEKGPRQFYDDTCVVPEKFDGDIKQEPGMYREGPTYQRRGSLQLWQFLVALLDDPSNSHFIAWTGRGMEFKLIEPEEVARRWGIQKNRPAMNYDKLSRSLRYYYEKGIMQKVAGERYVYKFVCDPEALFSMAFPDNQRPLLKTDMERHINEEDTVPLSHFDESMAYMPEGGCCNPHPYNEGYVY
Procedure, shortened: as §1

## TATAGT
FLI1
  binding signal: 1.12 fold enrichment (6-mer frequency, TF over GST control)
ELK1
  binding signal: 1.1 fold enrichment (6-mer frequency, TF over GST control)
GABPA
  binding signal: 1.11 fold enrichment (6-mer frequency, TF over GST control)
ERG
  binding signal: 1.05 fold enrichment (6-mer frequency, TF over GST control)
ELF1
  binding signal: 1.07 fold enrichment (6-mer frequency, TF over GST control)
EHF
  binding signal: 1.12 fold enrichment (6-mer frequency, TF over GST control)
SPI1
  binding signal: 1.06 fold enrichment (6-mer frequency, TF over GST control)
SPIB
  binding signal: 1.04 fold enrichment (6-mer frequency, TF over GST control)
ELK3
  binding signal: 1.03 fold enrichment (6-mer frequency, TF over GST control)
FEV
  binding signal: 1.03 fold enrichment (6-mer frequency, TF over GST control)
ETV5
  binding signal: 1.11 fold enrichment (6-mer frequency, TF over GST control)
HSF1
  binding signal: 1.07 fold enrichment (6-mer frequency, TF over GST control)
SPIC
  binding signal: 1.09 fold enrichment (6-mer frequency, TF over GST control)
ELF4
  binding signal: 1.03 fold enrichment (6-mer frequency, TF over GST control)
ELK4
  binding signal: 1.31 fold enrichment (6-mer frequency, TF over GST control)
ETV2
  binding signal: 1.12 fold enrichment (6-mer frequency, TF over GST control)
ELF3
  binding signal: 1.28 fold enrichment (6-mer frequency, TF over GST control)
CRX
  binding signal: 1.34 fold enrichment (6-mer frequency, TF over GST control)
ETV1
  binding signal: 1.11 fold enrichment (6-mer frequency, TF over GST control)
